GluA2 TARP mod: modulators of GluA2-stargazin AMPA receptor complexes, primary screen, cell-based, membrane potential dye; hit rate 3.5% among 40,000; HEK293 GluA2+stargazin, membrane potential dye (FDSS), glutamate EC50; hits were called plate by plate, in both directions; Voltage-dependent calcium channel gamma-2 subunit (Mus musculus) + Glutamate receptor 2 …; calls only at 30 µM;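 active = any of four per-well response measures lying three or more SD from its plate-wide compound average, in either direction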
GIRK2 act: activators of NPY4-receptor-primed GIRK2 channels, summary, cell-based, HEK293, thallium flux. G protein-activated inward rectifier potassium channel 2 (Homo sapiens), P48051. HEK293 GIRK2/NPY4 cells, thallium flux fluorescence. activation (% efficacy), % for hits at 37.5 µM. 34,000 tested, under 10 active. AID 1259324, 2017;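 active = primary screen hit, no activity in plain HEK293 cells, and in GIRK2-only cells above 5% efficacy rising with concentration; inactive = the rest, including fluorescent compounds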;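 note: efficacy is normalized control-subtracted fluorescence 15 s after thallium addition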
* marks the source's active call; other numbers are inactive results; i = inactive; nt = no result given; + = active, no number. Many of the other results were omitted from the sample, so hits are more common in it than they were.

SMILES	GluA2 TARP mod	GIRK2 act
O=C(NCCn1nc(-c2cccs2)ccc1=O)NCc1ccccc1	i	i
CC(C)OC(=O)C1(C(=O)OC(C)C)CC2(COC(c3ccccc3)OC2)C1	+	i
CC(C)Sc1cccc(C(=O)Nc2nnc(-c3cccs3)o2)c1	i	nt
O=C(NCCc1c[nH]c2ccccc12)c1cc2n(n1)C(C(F)(F)F)CC(c1ccco1)N2 (stereo not given)	+	nt
COCCn1c(SCC(=O)c2c(C)[nH]c3ccccc23)nc2cc(C(=O)NC(C)C)ccc2c1=O	+	nt
O=C(CSc1nccn(-c2ccc(F)cc2)c1=O)Nc1ccc(F)cc1	i	nt
CC(C(=O)Nc1nc2ccc(S(C)(=O)=O)cc2s1)n1nnc2ccccc2c1=O (stereo not given)	i	i
CCCNC(=O)Cn1nc2c(c1NC(=O)c1c(OCC)ccc3ccccc13)CSC2	i	i
Cc1cc(S(=O)(=O)N(Cc2cccn2C)C2CC2)c(Cl)cc1Cl	nt	i
COc1ccc2sc(=NC(=O)c3ccno3)n(CCSC)c2c1	+	i
CCCc1c(C(=O)NCCO)nnn1-c1ccc(C)cc1	i	i
CCN1CCN(C(=O)CCn2c(=S)[nH]c3ccccc3c2=O)CC1	i	nt
O=C(Nc1cccc([N+](=O)[O-])c1)c1ccc(=O)n(Cc2ccccc2F)c1	+	i
COc1ccc(C)cc1NC(=O)c1cc2c(=O)n3cc(C)ccc3nc2n1Cc1ccccc1	+	i
CCOC(=O)c1ccc(S(=O)(=O)NCCOc2ccc(-c3ccccc3)nn2)cc1	+	i
Cc1nnc(C2CCN(Cc3ccccc3C#N)CC2)s1	i	i
O=C(COc1ccccc1C1CC(c2cccs2)=NN1C(=O)c1ccccc1)N1CCCC1 (stereo not given)	i	nt
CCc1ccc(S(=O)(=O)NCC2CCN(C3CCCC3)CC2)cc1	i	nt
COc1ccc(Nc2cc(C)nc(N3CCN(C(=O)C4CCCC4)CC3)n2)cc1	+	i
O=C(Nc1onc2c1CSC2)c1cnc2ccccc2n1	i	i
COc1ccc(/C=C\C(=O)Nc2cc(C3CC3)nn2-c2nc(C(C)C)cc(=O)[nH]2)cc1OC	+	i
COc1ccc(-c2noc(C3CCN(S(=O)(=O)c4ccc(C)cc4)CC3)n2)cc1	+	i
Cc1nnsc1C(=O)N1CCN(c2ccc(-c3ccccn3)nn2)CC1	i	i
O=C(c1ccco1)N1CCC(Cn2cccn2)CC1	i	i
CC(O)(CNC(=O)COc1ccc2ccccc2c1)c1ccccc1 (stereo not given)	i	i
SMILES	GluA2 TARP mod	GIRK2 act
O=S(=O)(NCC1COC2(CCCCC2)O1)c1cc(F)ccc1F (stereo not given)	+	i
O=C(Nc1ccccc1)c1cccc2nc3ccccc3nc12	+	nt
COCc1c(C(=O)Nc2ccc(NC(C)=O)cc2)nnn1-c1cc(C)cc(C)c1	i	i
COc1ccc(S(=O)(=O)CCCC(=O)Nc2nc3c(s2)C(=O)CC(C)(C)C3)cc1	i	i
CCOc1ccc(-c2cc(=O)n(Cc3cccc(F)c3)cn2)cc1	i	i
CCc1nc(N2CCN(C)CC2)c2oc3ccccc3c2n1	+	i
O=S(=O)(Nc1cc(Cl)ccc1O)c1cc(Cl)ccc1Cl	+	i
CCC(C(=O)N1CC(c2nc(Cc3ccccc3OC)no2)C1)c1ccccc1 (stereo not given)	nt	i
COc1ccc(Cl)cc1NC(=O)c1ccc(=O)n(Cc2ccccc2Cl)c1	i	i
Cc1nnc(NC(=O)/C=C2\SC(=O)NC2=O)s1	i	nt
Cc1cc(NC(=O)c2ccco2)ccc1N1CCCC1=O	i	i
CCSc1ccccc1C(=O)NCC(O)Cc1ccccc1 (stereo not given)	+	i
COc1ccccc1-c1cnn2c(NCC3CCCO3)cc(C)nc12 (stereo not given)	i	i
COCC(C)(O)CNC(=O)c1cn(C)nc1OC (stereo not given)	+	i
CCOCCCNC(=O)C(=O)NCc1ccccc1Cl	i	i
CCOC(=O)Cc1csc(NS(=O)(=O)CCOc2ccc(CC)cc2)n1	i	i
COc1ccc(N2CCN(C(c3cccs3)C(C)NS(=O)(=O)c3ccc(F)cc3)CC2)cc1 (stereo not given)	i	nt
COc1ccc(C(=O)NCCn2ncc3c(N4CCCCCC4)ncnc32)cc1OC	i	i
CC1Cc2cc(-c3cc(CC(=O)NCC4CCCO4)no3)ccc2O1 (stereo not given)	i	i
CCOc1ccc(-c2ccc(OCCNS(=O)(=O)c3ccccc3)nn2)cc1	i	i
CNC(=O)Cc1csc(NC(=O)c2csc(Nc3ccccc3)n2)n1	nt	i
CC(C)(C)NC(=O)c1ccc(N2CCCCS2(=O)=O)cc1	i	i
COc1ccc(NC(=O)C2CN(C(C)=O)C2)cc1	i	i
COc1cc(OC)cc(C(=O)N2CCN(c3ccc(-c4ccncc4)nn3)CC2)c1	+	i
Cc1ccc(Cl)c2sc(N(CCCn3ccnc3)C(=O)c3cccs3)nc12	+	i
SMILES	GluA2 TARP mod	GIRK2 act
O=S(=O)(NCCC(O)c1cccs1)c1cccc(C(F)(F)F)c1 (stereo not given)	i	i
CC1Cc2cc(-c3cc(CC(=O)NCc4ccco4)no3)ccc2O1 (stereo not given)	+	i
CCCc1c(C(=O)Nc2ccccc2Cl)nnn1-c1ccccc1	i	i
O=C(Nc1ccc2c(c1)OCO2)C1CCN(c2ccc(-c3ccc(Cl)cc3)nn2)CC1	+	i
Cn1c(=O)c2c(nc(N=Nc3c(O)[nH]c4ccccc34)n2Cc2ccccc2)n(C)c1=O	i	nt
CCCNc1nc2c(c(=O)n(C)c(=O)n2C)n1CC(O)c1ccccc1 (stereo not given)	i	i
CC(NC(=O)c1cccc(N2CCCS2(=O)=O)c1)c1ccc2c(c1)OCCO2 (stereo not given)	i	nt
O=C(NCC(=O)N1CCOC(c2ccccc2)C1)c1ccc(F)c(F)c1 (stereo not given)	nt	i
COC(=O)CN1CCN(c2nc3c(c(=O)[nH]c(=O)n3C)n2CCc2ccccc2)CC1	i	nt
COc1ccc(Nc2cc(C)nc(NCCNC(=O)c3nccc(C)n3)n2)cc1	nt	i
COc1cn(-c2ccc(F)cc2)nc1C(=O)NCCC1=CCCCC1	i	i
COc1ccc(S(=O)(=O)CCC(=O)Nc2nc3cc(OC)c(OC)cc3s2)cc1	i	i
CC(C)Sc1cccc(C(=O)Nc2sccc2C#N)c1	+	nt
COc1cccc2sc(N(CCCN(C)C)C(=O)c3cc(C)nn3C)nc12	i	i
CCCS(=O)(=O)N1CCCc2cc(NC(=O)NC(C)(C)C)ccc21	i	i
Cn1nc(-c2cccc(NS(=O)(=O)c3ccc(F)c(Cl)c3)c2)ccc1=O	i	i
CCN1C(=O)c2cccc3c(NC(=O)CCCS(=O)(=O)c4ccc(OC)cc4)ccc1c23	i	i
CCOc1ccc2nc(N(Cc3ccco3)C(C)=O)sc2c1	i	nt
